# Measured values: PubChem BioAssay (Tox21)
# “And” between values parts separate entries of the source, which are not always exact repeats. Identical values can stand only once. Inconclusive results are not listed. Values without a mark were called inactive. The source made the active and inactive calls. The call rests on the fitted dose curve; in most records, active means well fitted curve in the direction sought with a large enough effect in the repeat runs; inconclusive means weak or mixed curves; inactive means no such curve, though single readings can be large; an effect the other way counts as inactive or inconclusive.
# Target: Cytochrome P450 2C19 (Homo sapiens) (UniProt P33261)
# Assay: Cytochrome P450 Family 2 Subfamily C Member 19 (CYP2C19) small molecule antagonists: luciferase reporter qHTS assay (AID 1671197); further: nearly all actives have a fitted effect of over 65% in size
# Conditions: P450-Glo CYP2C19 enzyme, luciferin luminescence, 1 h; series mostly up to 115 µM; activity change, negative = inhibition: at the top concentration
# Outline: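 Compounds were tested on CYP2C19 activity via proluciferin conversion to luciferin. The 37C, 1 h reaction followed NADPH addition; detection reagent stopped it.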
# On the % scale 0 is the no-effect control and ±100 the full control effect; potency means the concentration at half of the fitted maximal effect.
# Cytochrome P450 2C19 (Homo sapiens), sequence (P33261 whole entry, looked up): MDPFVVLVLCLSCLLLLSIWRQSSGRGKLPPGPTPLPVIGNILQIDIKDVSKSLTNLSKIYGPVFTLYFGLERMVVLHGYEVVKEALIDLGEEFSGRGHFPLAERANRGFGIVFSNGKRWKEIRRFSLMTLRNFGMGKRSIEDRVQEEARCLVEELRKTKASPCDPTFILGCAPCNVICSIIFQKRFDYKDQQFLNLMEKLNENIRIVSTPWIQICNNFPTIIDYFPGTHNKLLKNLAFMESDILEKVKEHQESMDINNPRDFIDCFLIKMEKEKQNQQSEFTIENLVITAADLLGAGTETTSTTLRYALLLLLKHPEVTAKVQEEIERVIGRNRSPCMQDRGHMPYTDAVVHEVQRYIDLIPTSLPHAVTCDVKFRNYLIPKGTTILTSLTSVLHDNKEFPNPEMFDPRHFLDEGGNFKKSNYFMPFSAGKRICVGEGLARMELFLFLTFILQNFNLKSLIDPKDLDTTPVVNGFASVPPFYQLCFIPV
SMILES,Potency,"activity change, negative = inhibition"
C=CC(C)(CCC=C(C)C)OC=O (stereo unspecified),20 µM (active),–
COc1cccc(OC)c1C(=O)O,–,-25.2%
CCC(COC(=O)CCS)(COC(=O)CCS)COC(=O)CCS,5.64 µM (active),–
CC1=CCC(=C(C)C)CC1,79.6 µM (active),–
CC(C)(C)C1CCC(=O)CC1,7.96 µM (active),–
C=CCn1c(=O)n(CC=C)c(=O)n(CC=C)c1=O,1.12 µM (active),–
CCC(CC)C(C)CCOC(C)=O (stereo unspecified),–,-22.6%
Oc1cc(Cl)cc(Cl)c1Cl,–,-1.07%
CC(C)(C)c1ccc(C(O)CCCN2CCC(C(O)(c3ccccc3)c3ccccc3)CC2)cc1 (stereo unspecified),–,48% [at 52.9 µM]
CCCCCCC1CCCC(=O)O1 (stereo unspecified),–,-24.9%
C1CCC(SSC2CCCCC2)CC1,–,-17.4%
Cc1c(C)c2c(c(C)c1OC(=O)c1cccnc1)CC[C@@](C)(CCC[C@H](C)CCC[C@H](C)CCCC(C)C)O2,–,29.9% [at 52.9 µM]
CN(C)c1ccc(C(=C2C=CC(=[N+](C)C)C=C2)c2ccc(N(C)C)cc2)cc1,19.9 µM (active) and 22.4 µM (active) and 21.9 µM (active),–
O=C(O)Cc1ccccc1Nc1c(Cl)cccc1Cl,–,30.6% [at 52.9 µM]
FC(F)(F)c1cccc(Cl)c1,69.7 µM (active),–
C=CCCC(=O)/C=C/C1C(C)=CCCC1(C)C (stereo unspecified),17.8 µM (active),–
CC(C)Cn1cnc2c(N)nc3ccccc3c21,–,10.1% [at 23.6 µM]
O=C(O)O,3.86 µM (active),–

# Target: Cytochrome P450 2C9 (Homo sapiens) (UniProt P11712)
# Assay: Cytochrome P450 Family 2 Subfamily C Member 9 (CYP2C9) small molecule antagonists: luciferase reporter qHTS assay (AID 1671198); further: nearly all actives have a fitted effect of over 50% in size
# Conditions: P450-Glo CYP2C9 enzyme assay, luciferin luminescence; series mostly up to 115 µM; activity change, negative = inhibition: at the top concentration
# Outline: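 Enzyme-substrate mix preincubated with compound 10 min at room temperature; reaction started with NADPH regeneration solution, 1 h 37C. Luminescent luciferin product read after 20 min detection reagent.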
# Cytochrome P450 2C9 (Homo sapiens), sequence (P11712 whole entry, looked up): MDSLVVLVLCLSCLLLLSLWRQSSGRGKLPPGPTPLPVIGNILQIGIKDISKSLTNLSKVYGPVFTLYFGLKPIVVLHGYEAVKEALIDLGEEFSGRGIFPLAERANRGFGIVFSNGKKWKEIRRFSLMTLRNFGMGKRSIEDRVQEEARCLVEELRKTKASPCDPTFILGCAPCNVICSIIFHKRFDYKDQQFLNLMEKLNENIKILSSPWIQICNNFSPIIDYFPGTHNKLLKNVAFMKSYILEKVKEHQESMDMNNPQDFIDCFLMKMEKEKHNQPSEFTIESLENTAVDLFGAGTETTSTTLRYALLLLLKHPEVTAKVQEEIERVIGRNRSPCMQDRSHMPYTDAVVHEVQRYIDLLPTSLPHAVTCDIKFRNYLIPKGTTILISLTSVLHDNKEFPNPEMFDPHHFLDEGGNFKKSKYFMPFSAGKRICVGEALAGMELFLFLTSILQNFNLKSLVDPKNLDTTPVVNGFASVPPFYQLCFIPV
SMILES,"activity change, negative = inhibition",Potency
CC1(C)CC(O)CC(C)(C)N1,-10.9%,–
CCCCCCCCCCCC(=O)OCC(C)OC(=O)CCCCC(=O)O (stereo unspecified),–,7.76 µM (active)
CCO[Si](OCC)(OCC)OCC,-16.9%,–
O=C1OC2(c3ccc(O)cc3Oc3cc(O)ccc32)c2ccc(N=C=S)cc21,–,72.3 µM (active)
CN1CCN2c3ccccc3Cc3ccccc3C2C1 (stereo unspecified),-10.7% [at 53 µM],–
CCC(C)(CCC(C)C)C(=O)[O][Sn]([CH3])([CH3])[O]C(=O)C(C)(CC)CCC(C)C (stereo unspecified),–,25.2 µM (active)
COC(C)=O,2.58%,–
CCCCOC(=O)CO,-8.14%,–
Cc1ccc(N/N=c2\c(=O)cc/c(=N\Nc3ccc(S(=O)(=O)O)cc3)c2=O)c(C)c1,–,35.6 µM (active)
C=CC(C)(CCC=C(C)C)OC=O (stereo unspecified),–,35.6 µM (active)
COc1cccc(OC)c1C(=O)O,-12.7%,–
CCC(COC(=O)CCS)(COC(=O)CCS)COC(=O)CCS,–,28.3 µM (active)
CC1=CCC(=C(C)C)CC1,–,39.9 µM (active)
CC(C)(C)C1CCC(=O)CC1,-8.57%,–
CCCCCCC1CCCC(=O)O1 (stereo unspecified),–,25.2 µM (active)
Cc1c(C)c2c(c(C)c1OC(=O)c1cccnc1)CC[C@@](C)(CCC[C@H](C)CCC[C@H](C)CCCC(C)C)O2,12.7% [at 53 µM],–
CC(C)Cn1cnc2c(N)nc3ccccc3c21,-3.29% [at 23.6 µM],–

# Target: Cytochrome P450 1A2 (Homo sapiens) (UniProt P05177)
# Assay: Cytochrome P450 Family 1 Subfamily A Member 2 (CYP1A2) small molecule antagonists: luciferase reporter qHTS assay (AID 1671199); further: nearly all actives have a fitted effect of over 50% in size
# Conditions: P450-Glo CYP1A2 enzyme, luciferin luminescence, 1 h; series mostly up to 115 µM; activity change, negative = inhibition: at the top concentration
# Outline: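 Steps: enzyme-substrate mix dispensed; test compounds and furafylline control pinned in; 10 min room temperature; NADPH regeneration solution added, 1 h; reaction stopped with luciferin detection reagent; luminescence read after 20 min.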
# Cytochrome P450 1A2 (Homo sapiens), sequence (P05177 whole entry, looked up): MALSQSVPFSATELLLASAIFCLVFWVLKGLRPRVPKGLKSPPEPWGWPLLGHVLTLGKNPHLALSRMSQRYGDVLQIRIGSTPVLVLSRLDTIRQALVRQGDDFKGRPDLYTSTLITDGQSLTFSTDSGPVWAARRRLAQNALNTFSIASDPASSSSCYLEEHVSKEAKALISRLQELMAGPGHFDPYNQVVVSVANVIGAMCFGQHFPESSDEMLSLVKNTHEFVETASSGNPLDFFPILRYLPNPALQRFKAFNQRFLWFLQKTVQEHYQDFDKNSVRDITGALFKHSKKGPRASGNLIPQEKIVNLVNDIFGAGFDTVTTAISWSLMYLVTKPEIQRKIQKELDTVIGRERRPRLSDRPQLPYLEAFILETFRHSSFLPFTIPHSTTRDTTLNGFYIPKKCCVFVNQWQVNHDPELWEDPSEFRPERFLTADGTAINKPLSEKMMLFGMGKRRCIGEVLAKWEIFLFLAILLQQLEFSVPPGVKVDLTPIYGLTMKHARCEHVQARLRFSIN
SMILES,Potency,"activity change, negative = inhibition"
CNc1ccc([N+](=O)[O-])cc1,35.7 µM (active),–
O=C(Oc1ccccc1)Oc1ccccc1,35.4 µM (active),–
CCCCCc1ccc(Cl)cc1,–,-11.5%
Cc1cc(C(C)(C)C)c(O)c(C)c1Cn1c(=O)n(Cc2c(C)cc(C(C)(C)C)c(O)c2C)c(=O)n(Cc2c(C)cc(C(C)(C)C)c(O)c2C)c1=O,31.7 µM (active),–
CCC(=O)C(=O)CC,–,-14.7%
C=C(C)C(=O)OCCCCCCCCCC,–,-12.7%
CCCCCCCCCCOC(=O)c1ccccc1C(=O)OCCCCCCCC,–,-26.6%
CCCCCCCCCCCCCCCC[N+](C)(C)CC,–,-1.83% [at 53 µM]
C=CC(=O)Nc1cc2c(Nc3ccc(F)c(Cl)c3)ncnc2cc1OCCCN1CCOCC1,–,11.5% [at 53 µM]
O=S(=O)(O)c1ccccc1/C=C/c1ccc(-c2ccc(/C=C/c3ccccc3S(=O)(=O)O)cc2)cc1,–,-10.6%
C=CCn1c(=O)n(CC=C)c(=O)n(CC=C)c1=O,31.6 µM (active),–
CCC(CC)C(C)CCOC(C)=O (stereo unspecified),–,-19.6%
Oc1cc(Cl)cc(Cl)c1Cl,16.3 µM (active),–
CC(C)(C)c1ccc(C(O)CCCN2CCC(C(O)(c3ccccc3)c3ccccc3)CC2)cc1 (stereo unspecified),–,10.4% [at 53 µM]
C1CCC(SSC2CCCCC2)CC1,25.2 µM (active),–
CN(C)c1ccc(C(=C2C=CC(=[N+](C)C)C=C2)c2ccc(N(C)C)cc2)cc1,11.2 µM (active) and 20 µM (active) and 10.2 µM (active),–
O=C(O)Cc1ccccc1Nc1c(Cl)cccc1Cl,inactive,–
FC(F)(F)c1cccc(Cl)c1,–,-17.1%
C=CCCC(=O)/C=C/C1C(C)=CCCC1(C)C (stereo unspecified),–,-25.3%

# Target: Voltage-gated inwardly rectifying potassium channel KCNH2 (Homo sapiens) (UniProt Q12809)
# Assay: Human Ether-a-go-go-Related Gene (hERG) channel small molecule antagonists: fluorescence cell-based qHTS assay (AID 1671200); further: nearly all actives have a fitted effect of over 50% in size;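 on activity change, negative = inhibition: hERG-expressing U2OS cells given a thallium stimulus after FluxOR II dye loading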
# Conditions: hERG-U2OS cells, FluxOR thallium flux fluorescence; series mostly up to 76.8 µM; activity change, negative = inhibition: at the top concentration
# Outline: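 Kinetic two-minute fluorescence traces, sampled at 1 s, were collected following thallium stimulus of U2OS cells (1000 per well) that had been cultured overnight at 37 C and loaded with FluxOR II.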
# Voltage-gated inwardly rectifying potassium channel KCNH2 (Homo sapiens), sequence (Q12809 whole entry, looked up): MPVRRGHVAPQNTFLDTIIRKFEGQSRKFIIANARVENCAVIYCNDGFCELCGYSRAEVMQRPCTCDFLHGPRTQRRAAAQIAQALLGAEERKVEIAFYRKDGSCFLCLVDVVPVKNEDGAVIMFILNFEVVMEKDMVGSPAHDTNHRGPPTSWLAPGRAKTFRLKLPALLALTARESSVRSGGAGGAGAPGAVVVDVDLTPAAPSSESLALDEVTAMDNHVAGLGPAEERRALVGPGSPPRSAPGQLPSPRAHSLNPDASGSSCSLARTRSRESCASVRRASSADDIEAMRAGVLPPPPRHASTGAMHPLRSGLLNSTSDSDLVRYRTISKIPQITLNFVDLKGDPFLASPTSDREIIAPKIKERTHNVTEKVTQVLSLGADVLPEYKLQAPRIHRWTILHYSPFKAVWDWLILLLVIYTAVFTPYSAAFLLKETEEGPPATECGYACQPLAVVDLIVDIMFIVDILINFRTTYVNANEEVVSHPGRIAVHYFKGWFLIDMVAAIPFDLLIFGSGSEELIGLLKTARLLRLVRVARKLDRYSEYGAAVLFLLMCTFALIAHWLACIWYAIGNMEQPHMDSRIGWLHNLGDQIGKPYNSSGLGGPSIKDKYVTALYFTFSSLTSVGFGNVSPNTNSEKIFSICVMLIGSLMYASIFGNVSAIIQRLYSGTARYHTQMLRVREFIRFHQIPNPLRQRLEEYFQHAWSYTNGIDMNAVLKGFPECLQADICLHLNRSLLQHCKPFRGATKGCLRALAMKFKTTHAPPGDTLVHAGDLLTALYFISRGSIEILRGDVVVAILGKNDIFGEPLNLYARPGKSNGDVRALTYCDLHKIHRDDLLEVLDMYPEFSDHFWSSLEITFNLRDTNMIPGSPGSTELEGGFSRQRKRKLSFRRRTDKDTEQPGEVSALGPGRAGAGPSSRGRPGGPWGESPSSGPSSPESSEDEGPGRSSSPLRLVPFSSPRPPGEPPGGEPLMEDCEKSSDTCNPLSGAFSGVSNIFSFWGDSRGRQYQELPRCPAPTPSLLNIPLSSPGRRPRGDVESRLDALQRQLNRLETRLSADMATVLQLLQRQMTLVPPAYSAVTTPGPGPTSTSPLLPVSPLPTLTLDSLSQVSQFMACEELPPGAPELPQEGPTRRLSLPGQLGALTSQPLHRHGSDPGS
SMILES,"activity change, negative = inhibition",Potency
CC1(C)CC(O)CC(C)(C)N1,4.73%,–
CNc1ccc([N+](=O)[O-])cc1,2.24%,–
CCCCCCCCCCCC(=O)OCC(C)OC(=O)CCCCC(=O)O (stereo unspecified),-0.558% [at 35.3 µM],–
O=C(Oc1ccccc1)Oc1ccccc1,-13.2%,–
Cc1cc(C(C)(C)C)c(O)c(C)c1Cn1c(=O)n(Cc2c(C)cc(C(C)(C)C)c(O)c2C)c(=O)n(Cc2c(C)cc(C(C)(C)C)c(O)c2C)c1=O,-1.31%,–
CCO[Si](OCC)(OCC)OCC,1.25%,–
CCC(=O)C(=O)CC,0.147%,–
O=C1OC2(c3ccc(O)cc3Oc3cc(O)ccc32)c2ccc(N=C=S)cc21,77%,–
CCC(C)(CCC(C)C)C(=O)[O][Sn]([CH3])([CH3])[O]C(=O)C(C)(CC)CCC(C)C (stereo unspecified),0.0213%,–
C=C(C)C(=O)OCCCCCCCCCC,2.37%,–
COC(C)=O,1.14%,–
CCCCCCCCCCOC(=O)c1ccccc1C(=O)OCCCCCCCC,2.68%,–
CCCCOC(=O)CO,-4.87%,–
CC(C(=O)O)c1ccc2c(c1)[nH]c1ccc(Cl)cc12 (stereo unspecified),0.915% [at 35.3 µM],–
Cc1ccc(N/N=c2\c(=O)cc/c(=N\Nc3ccc(S(=O)(=O)O)cc3)c2=O)c(C)c1,-8.46%,–
C=CC(=O)Nc1cc2c(Nc3ccc(F)c(Cl)c3)ncnc2cc1OCCCN1CCOCC1,-21.9% [at 35.3 µM],–

SMILES,"activity change, negative = inhibition",Potency
O=S(=O)(O)c1ccccc1/C=C/c1ccc(-c2ccc(/C=C/c3ccccc3S(=O)(=O)O)cc2)cc1,-2.25%,–
C=CC(C)(CCC=C(C)C)OC=O (stereo unspecified),-7.67%,–
COc1cccc(OC)c1C(=O)O,-7.52%,–
CC1=CCC(=C(C)C)CC1,-2.72%,–
CC(C)(C)C1CCC(=O)CC1,2.73%,–
C=CCn1c(=O)n(CC=C)c(=O)n(CC=C)c1=O,6.11%,–
CCC(CC)C(C)CCOC(C)=O (stereo unspecified),0.0938%,–
Oc1cc(Cl)cc(Cl)c1Cl,-16.9%,–
CCCCCCC1CCCC(=O)O1 (stereo unspecified),-8.73%,–
C1CCC(SSC2CCCCC2)CC1,-12.7%,–
Cc1c(C)c2c(c(C)c1OC(=O)c1cccnc1)CC[C@@](C)(CCC[C@H](C)CCC[C@H](C)CCCC(C)C)O2,-1.04% [at 35.3 µM],–
CN(C)c1ccc(C(=C2C=CC(=[N+](C)C)C=C2)c2ccc(N(C)C)cc2)cc1,–,3.45 µM (active) and 3.47 µM (active) and 2.68 µM (active)
O=C(O)Cc1ccccc1Nc1c(Cl)cccc1Cl,–,inactive
FC(F)(F)c1cccc(Cl)c1,6.48%,–
CC(C)Cn1cnc2c(N)nc3ccccc3c21,-8.33% [at 15.8 µM],–
O=C(O)O,0.334% [at 6.97 µM],–
